# Source: PubChem BioAssay (National Center for Advancing Translational Sciences (NCATS))
# TDP1 cell CPT: qHTS for Inhibitors of human tyrosyl-DNA phosphodiesterase 1 (TDP1): qHTS in cells in presence of CPT; chicken DT40 Tdp1-/-;hTDP1 cells + 20 nM CPT, ATP luminescence, 48 h; Potency, µM (top dose mostly 46.2 µM), without a hit: at the top dose activity change, negative = growth inhibition, usual class: inhibitors; actives 12% (n = 420,000); AID 686979, 2013; further: potency means the concentration at half of the fitted maximal effect; nearly all actives have a fitted effect of over 55% in size
#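 Chicken DT40 Tdp1-/- cells stably complemented with human TDP1 were seeded at 400 cells/well in medium containing 20 nM camptothecin, exposed to pin-transferred compounds, and grown at 37 °C for at least 48 hr. Viability was read as ATP luminescence.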
# ELG1 repair inh: qHTS screen for small molecules that inhibit ELG1-dependent DNA repair in human embryonic kidney (HEK293T) cells expressing luciferase-tagged ELG1; HEK293T ELG1-luciferase reporter, luminescence, 16 h; DNA damage induced by 5-fluorouridine; Potency, µM (top dose mostly 46.1 µM), without a hit: at the top dose activity change, negative = inhibition, actives largely listed as inhibitors; actives 2.3% (n = 330,000); further: potency means the concentration at half of the fitted maximal effect; nearly all actives have a fitted effect of over 55% in size
#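 5-Fluorouridine DNA damage + compound/DMSO, 2,000 cells/well, 16 h, 37 °C/5% CO2. ONE-Glo, 30 min RT, luminescence. Readout = decrease in reporter signal.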
# HT1080 IDH1KD tx: qHTS for induction of synthetic lethality in tumor cells producing 2HG: qHTS for the HT-1080-IDH1KD cell line. actives 2% (n = 360,000). Potency, µM (doses to about 46.1 µM), inactives show at the top dose activity, negative = toxicity, actives largely listed as cytotoxic. HT-1080 IDH1 knockdown viability, ATP luminescence, 48 h. AID 686971, 2013;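 further: potency means the concentration at half of the fitted maximal effect; 0% = DMSO wells and -100% = cell-free medium wells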
#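 Assay cells: HT-1080 with IDH1 knockdown, 750 per well, RPMI/5% FBS. Exposure: 48 h at 37 °C following 2 h pre-incubation. Read: CellTiter-Glo luminescence; fitted concentration-response, curve class assigned.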
# HT1080-NT tox: qHTS for induction of synthetic lethality in tumor cells producing 2HG: qHTS for the HT-1080-NT fibrosarcoma cell line; HT-1080-NT fibrosarcoma viability, CellTiter-Glo ATP luminescence, 48 h; actives 1.6% (n = 360,000); AID 686970, 2013; Potency, µM (doses to about 46.1 µM), for the others: top-dose activity, negative = less viability, usual class: cytotoxic;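 further: NT is the 2HG producing partner of a matched IDH1 knockdown line; potency means the concentration at half of the fitted maximal effect; 0% = DMSO-treated cells and -100% = media-only wells without cells; nearly all actives have a fitted effect of over 55% in size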
#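 Toxicity toward the 2HG-producing NT line was scored as %Activity, normalised to DMSO and no-cell wells, from CellTiter-Glo luminescence after 48 hours' treatment.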
# DT40 TDP1 no CPT: qHTS for Inhibitors of human tyrosyl-DNA phosphodiesterase 1 (TDP1): qHTS in cells in absence of CPT | Potency, µM (doses to about 46.2 µM), for the others: at the top dose activity change, negative = growth inhibition, actives largely listed as inhibitors | DT40 Tdp1-/- hTDP1 cells, no CPT, ATP luminescence, 48 h | actives 15% (n = 420,000); further: potency means the concentration at half of the fitted maximal effect; nearly all actives have a fitted effect of over 55% in size
#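 A cellular qHTS used chicken DT40 cells lacking endogenous Tdp1 but carrying stably transfected human TDP1. Compounds were applied without camptothecin, and cell growth kinetics were judged by ATP-dependent luminescence after ≥48 hr.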
# IL-1B inflam inh: qHTS for Inhibitors of Inflammasome Signaling: IL-1-beta AlphaLISA Primary Screen; activity change, % at 57.5 µM; AID 743279, 2014; actives 4.7% (n = 360,000); THP-1 LPS/ATP IL-1B secretion, AlphaLISA, 16 h; hits give low values; in the data active means activity change below about -50%; inconclusive means mostly about -30% to -49%
#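 Secreted IL-1B measured by AlphaLISA bead assay after 16 h compound exposure of THP-1 cells; compounds (final up to 57.5 uM) added 1 h before LPS (250 ng/mL) and ATP (1.25 mM) stimulation; lower signal means less secretion.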
# Numbers without * were called inactive; i = inactive; ? = inconclusive; nt = not tested or not shown; ! = not active in a repeat. A selection: hits, their analogues and other compounds. The true share with any hit is near 19%. Unless noted, the call rests on the fitted dose curve; in most records, active means well fitted curve in the direction sought with a large enough effect; inconclusive means small, poorly fitted or top-dose-only effect, or another doubt; inactive means no such curve, though single readings can be large; an effect the other way counts as inactive or inconclusive. Unless noted, on the % scale 0 is the no-effect control and ±100 the full control effect.
SMILES,TDP1 cell CPT,ELG1 repair inh,HT1080 IDH1KD tx,HT1080-NT tox,DT40 TDP1 no CPT,IL-1B inflam inh
CCCCCN(C(=O)CCC(=O)OCC(=O)c1ccc(F)c(F)c1)c1c(N)n(CCCC)c(=O)[nH]c1=O,-13%,11%,-2%,-1%,4%,5
CC(=O)Nc1ccccc1/C=C/c1ccc2c(C)cc(C)c(O)c2n1,?,-16%,19%,19%,16µM*,1
COc1cc2ccccc2cc1C(=O)N(CCN(C)C)c1nc2ccc(C)cc2s1,?,?,16µM*,23µM*,?,-21
CCOC(=O)/C(C#N)=C(C)/C=C1\Sc2ccccc2N1CC,?,4%,7%,16%,18µM*,-3
COc1ccc(Cl)cc1NC(=O)CSc1nc(N2CCOCC2)nc(N2CCOCC2)n1,?,26µM*,8%,1%,?,5
O=C1CC(SCCc2nc3ccccc3[nH]2)C(=O)N1c1ccc(F)c(Cl)c1 (stereo unspecified),-2%,nt,1%,3%,-2%,11
O=C1NC[C@@H](c2ccccc2)OC(=O)[C@@H](Cc2ccc(F)cc2)C/C=C\C[C@@H]1CC(=O)N(CCO)Cc1ccccc1,?,21µM*,-1%,11%,16µM*,-14
CNC(=O)CSCc1c(Cl)cccc1Cl,-14%,-1%,6%,9%,-9%,10
C=CCn1c(O)c(N=NC(=O)OCC)c2ccccc21,?,7%,11%,9%,?,13
NS(=O)(=O)c1ccc(NC(=O)COc2ccc(C(=O)c3ccc(F)cc3)cc2)cc1,?,?,-19%,-12%,12µM*,?
COc1ccc(/C=C/c2nccc3ccccc23)cc1OC,11µM*,nt,nt,nt,14µM*,nt
O=C(NC1CC1)c1ccc(-c2ccc3nccn3c2)cc1,?,nt,-4%,11%,-23%,-18
CCOC(=O)N1CCC(NC(=O)c2ccc3c(c2)sc2nc(-c4cccc(OC)c4)cn23)CC1,nt,2.9µM*,nt,nt,nt,nt
COc1ccc(/C=C/C(=O)c2cc(O)ccc2O)cc1,16µM*,nt,nt,nt,16µM*,nt
COC(=O)Oc1ccc(/C=C/C(=O)OC(C)C)cc1OC(=O)OC,?,?,1%,-13%,9.2µM*,5
C/C=C(\C)CN1CCN(c2cc(C)ccc2C)CC1,?,4%,-1%,10%,-14%,21
O=C(NCc1ccc(Cl)cc1)c1ccc(COCC(F)(F)F)o1,-12%,-3%,-24%,-16%,?,-1
COCCCn1c(=N)c(C(=O)NCc2cccnc2)cc2c(=O)n3cccc(C)c3nc21,-28%,nt,nt,nt,?,nt
COc1ccccc1-c1cnc2c(Nc3cccc(OC(F)(F)C(F)F)c3)nccn12,?,nt,-18%,-9%,?,0
CC1CCCCC12NC(=O)N(CC(=O)OCC(=O)NC(=O)c1ccccc1)C2=O (stereo unspecified),-11%,-5%,-5%,-6%,27%,-3
CCOC(=O)c1c(NC(=O)c2cc(-c3ccccc3OC)on2)sc(C)c1C,-2%,nt,nt,nt,5%,nt
CC(=O)c1cccc(Nc2c([N+](=O)[O-])c(=O)oc3ccccc23)c1,?,6%,-12%,-25%,?,5
COC(=O)c1sc(-c2ccc(C(C)(C)C)cc2)cc1NC(=O)CCC(=O)O,16µM*,?,-23%,-23%,?,8
Cc1ccc(C)c(S(=O)(=O)c2nnn3c2nc(NC(C)C)c2sccc23)c1,23µM*,nt,nt,nt,?,nt
CN(C)C(=S)Nc1ccc(Cc2ccncc2)cc1,-1%,0%,4%,-3%,1%,12
SMILES,TDP1 cell CPT,ELG1 repair inh,HT1080 IDH1KD tx,HT1080-NT tox,DT40 TDP1 no CPT,IL-1B inflam inh
CCc1nnc(NC(=O)c2cccc(S(=O)(=O)N3CCN(C)CC3)c2)s1,?,nt,-2%,4%,?,17
CCc1nc2c(OCc3c(C)noc3C)cccn2c1N(C=O)Cc1ccc(OC)cc1,23µM*,nt,0%,1%,15µM*,6
CC(C)n1c(O)c(N=NC(=O)Cn2ccc(C(F)(F)F)n2)c2ccccc21,?,-16%,11%,-2%,8.2µM*,0
CCS(=O)(=O)c1ccc(C=NNc2nc3ccccc3o2)cc1,?,nt,12%,2%,23µM*,-25
O=C(CSc1nnc(C23CC4CC(CC(C4)C2)C3)o1)Nc1ccc(N2CCOCC2)c(Cl)c1,?,-7%,?,15%,18µM*,18
Cc1ccc(N(CC(O)Cn2c3ccccc3c3ccccc32)S(C)(=O)=O)cc1 (stereo unspecified),-20%,?,?,?,?,-66*
Cc1ccc(CCNC(=O)c2cc3sccc3n2Cc2ccc(C)cc2)cc1,-25%,nt,nt,nt,?,nt
COc1ccc(CCNC(=O)c2ccc(S(=O)(=O)N(C)c3ccccc3)cc2)cc1OC,?,2%,-1%,2%,23µM*,30
COc1ccccc1N1C(=O)CC(Sc2n[nH]c(-c3cccc(C)c3)n2)C1=O (stereo unspecified),2.1µM*,18%,-26%,?,2.1µM*,i
Cn1c(NCc2ccncc2)nc2cc(-c3ccsc3)sc2c1=O,-5%,nt,6%,3%,-4%,0
CC(C)CNC(=O)c1cccc(NC(=O)COc2ccc([N+](=O)[O-])cc2)c1,13µM*,21µM*,-27%,-17%,23µM*,-8
CCOc1ccc(NC(=O)c2cc3c(=O)n(C)c4ccccc4c3n2C)cc1,8.2µM*,8%,24%,14%,16µM*,10
O=C(OCc1nnc(-c2ccccc2)o1)c1cc(S(=O)(=O)N2CCOCC2)c(Cl)cc1Cl,21µM*,0%,?,-11%,7.3µM*,-101*
C=CCN(c1ccccc1)S(=O)(=O)c1cc(C(=O)NC2=NCCS2)ccc1Cl,-6%,21µM*,-12%,-13%,-28%,3
O=S(=O)(Nc1ccc(-c2ccc3nncn3n2)cc1)c1cc(F)ccc1F,?,?,-5%,-16%,?,39
Cc1ccc(C(=O)NCCSc2ccc(Cl)cc2)cc1S(=O)(=O)Nc1ccccc1,?,21µM*,?,?,?,-93*
CCNc1ccc(P(=O)(c2ccccc2)c2ccccc2)cc1,4%,-9%,19%,-1%,?,-6
COc1ccc(NC(=O)c2cc(C3CCCCN3C(=O)Cc3ccc(N(C)C)cc3)on2)c(C)c1 (stereo unspecified),21µM*,nt,-2%,-14%,?,-5
COc1ccc(NC(=S)NCCc2c[nH]c3ccc(OC)cc23)c(OC)c1,?,?,-25%,-18%,?,?
COc1cc(OC)cc(C(=O)NC2CCSc3ccccc32)c1 (stereo unspecified),?,-6%,-8%,-1%,23µM*,-5
